# Results as given in PubChem BioAssay (NCATS).
# Results filed as inconclusive are left out. Where a call stands in place of a potency, no number is given. Calls of active or inactive are those of the source. Unless noted, calls come from the whole dose curve; as a rule, active = well fitted curve in the direction sought with a large enough effect; inconclusive = small, poorly fitted or top-dose-only effect, or another doubt; inactive = no such curve, though single readings can be large; an effect the other way counts as inactive or inconclusive.
# How the values were obtained:
# [1] = Primary qHTS for small molecule stabilizers of the endoplasmic reticulum resident proteome: Secreted ER Calcium Modulated Protein (SERCaMP) assay (AID 1508630)
# Procedure, shortened: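 GLuc-SERCaMP-expressing SH-SY5Y cells, pretreated 16 h with compound, are challenged with thapsigargin to empty ER calcium stores; after 4 h, coelenterazine is added directly to the medium and luminescence is imaged.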
# [2] = target: Cytochrome P450 2C9 (Homo sapiens) (UniProt P11712); experiment: Cytochrome P450 family 2 subfamily C member 9 (CYP2C9) small molecule antagonists: luciferase biochemical (cell-free) qHTS assay (AID 1645842; active = well fitted curve in the direction sought with a large enough effect in the repeat runs; an effect the other way counts as inactive or inconclusive; note: nearly all actives have a fitted effect of over 55% in size; note: potency is the fitted concentration of half-maximal effect)
# Procedure, shortened: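 Luminescence, after 20 min with luciferin detection reagent, reflected CYP2C9 turnover during a 1 h NADPH-driven reaction at 37C. Enzyme-substrate mix contained 0.4% bovine serum albumin and was preincubated with compound 10 min at room temperature.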
# [3] = Primary qHTS for inhibitors of nuclear receptor binding SET domain protein 2 (NSD2) in an isogenic RCH-ACV NSD2 p.E1099K mutant (9B) (AID 1645876); note: nearly all actives have a fitted effect of over 70% in size; note: potency is the fitted concentration of half-maximal effect
# [4] = Primary qHTS for inhibitors of nuclear receptor binding SET domain protein 2 (NSD2) in an RCH-ACV wild type WT cells (2C) (AID 1645877); note: nearly all actives have a fitted effect of over 70% in size; note: potency is the fitted concentration of half-maximal effect
# [5] = A High-Content qHTS Against Drug Library for the Identification of Small Molecules that Inhibit DYT1 Early Onset Primary Dystonia-Associated Cell Pathology (AID 1645839; calls by dose curve; note: potency is the fitted concentration of half-maximal effect)
# Procedure, shortened: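 Flp-In T-REx 293 cells with tetracycline-inducible EGFP-delE hTOR1A (WT EGFP-hTOR1A as reference), 800 cells/well; compound added with tetracycline, 48 h at 37 C. Fixed, permeabilized cells imaged; %pathology (punctate TorsinA) primary, cell count counterscreen.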
# Papain (Carica papaya) = Papain (Carica papaya) (UniProt P00784); experiment: Primary qHTS assay for inhibitors of the protease papain (AID 1645873);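 note: papain turnover of Z-FR-AMC read as the AMC fluorescence gain over 10 min; series mostly up to about 50 µM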
# [6] = target: Cytochrome P450 2D6 (Homo sapiens) (UniProt P10635); experiment: Cytochrome P450 family 2 subfamily D member 6 (CYP2D6) small molecule antagonists: luciferase biochemical (cell-free) qHTS assay (AID 1645840; active = well fitted curve in the direction sought with a large enough effect in the repeat runs; an effect the other way counts as inactive or inconclusive; note: potency is the fitted concentration of half-maximal effect; nearly all actives have a fitted effect of over 55% in size)
# Procedure, shortened: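 P450-Glo luminescent screen: recombinant CYP2D6 enzyme–proluciferin substrate mix preincubated with compound 10 min at room temperature, then NADPH regeneration added for 1 h at room temperature. Detection reagent added for 20 min; luciferin light read as relative luminescence units.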
# [7] = target: Cytochrome P450 3A4 (Homo sapiens) (UniProt P08684); experiment: Cytochrome P450 family 3 subfamily A member 4 (CYP3A4) small molecule antagonists: luciferase qHTS assay (AID 1645841; active = well fitted curve in the direction sought with a large enough effect in the repeat runs; an effect the other way counts as inactive or inconclusive; note: nearly all actives have a fitted effect of over 45% in size)
# Procedure, shortened: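 P450-Glo CYP3A4 enzyme with proluciferin substrate preincubated 10 min with compound at room temperature, then NADPH regeneration 1 h. Luciferin detection reagent added for 20 min; luminescence recorded. Ketoconazole positive control.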
# [8] = target: Rap guanine nucleotide exchange factor 3 (Homo sapiens) (UniProt O95398); experiment: Confirmatory qHTS for agonist of cAMP-regulated guanine nucleotide exchange factor 3 (EPAC1) (AID 1645881);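 note: EPAC1 catalysed release of BODIPY-GDP from Rap1B seen as fluorescence loss; nearly all actives have a fitted effect of over 75% in size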
# [9] = target: Rap guanine nucleotide exchange factor 4 (Homo sapiens) (UniProt Q8WZA2); experiment: Confirmatory qHTS for agonist of cAMP-regulated guanine nucleotide exchange factor 4 (EPAC2) (AID 1645884);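 note: nucleotide exchange releases bodipy-GDP from Rap1 and this lowers its fluorescence; nearly all actives have a fitted effect of over 65% in size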
# Sequence of Rap guanine nucleotide exchange factor 4 (Homo sapiens) (Q8WZA2 whole entry, looked up): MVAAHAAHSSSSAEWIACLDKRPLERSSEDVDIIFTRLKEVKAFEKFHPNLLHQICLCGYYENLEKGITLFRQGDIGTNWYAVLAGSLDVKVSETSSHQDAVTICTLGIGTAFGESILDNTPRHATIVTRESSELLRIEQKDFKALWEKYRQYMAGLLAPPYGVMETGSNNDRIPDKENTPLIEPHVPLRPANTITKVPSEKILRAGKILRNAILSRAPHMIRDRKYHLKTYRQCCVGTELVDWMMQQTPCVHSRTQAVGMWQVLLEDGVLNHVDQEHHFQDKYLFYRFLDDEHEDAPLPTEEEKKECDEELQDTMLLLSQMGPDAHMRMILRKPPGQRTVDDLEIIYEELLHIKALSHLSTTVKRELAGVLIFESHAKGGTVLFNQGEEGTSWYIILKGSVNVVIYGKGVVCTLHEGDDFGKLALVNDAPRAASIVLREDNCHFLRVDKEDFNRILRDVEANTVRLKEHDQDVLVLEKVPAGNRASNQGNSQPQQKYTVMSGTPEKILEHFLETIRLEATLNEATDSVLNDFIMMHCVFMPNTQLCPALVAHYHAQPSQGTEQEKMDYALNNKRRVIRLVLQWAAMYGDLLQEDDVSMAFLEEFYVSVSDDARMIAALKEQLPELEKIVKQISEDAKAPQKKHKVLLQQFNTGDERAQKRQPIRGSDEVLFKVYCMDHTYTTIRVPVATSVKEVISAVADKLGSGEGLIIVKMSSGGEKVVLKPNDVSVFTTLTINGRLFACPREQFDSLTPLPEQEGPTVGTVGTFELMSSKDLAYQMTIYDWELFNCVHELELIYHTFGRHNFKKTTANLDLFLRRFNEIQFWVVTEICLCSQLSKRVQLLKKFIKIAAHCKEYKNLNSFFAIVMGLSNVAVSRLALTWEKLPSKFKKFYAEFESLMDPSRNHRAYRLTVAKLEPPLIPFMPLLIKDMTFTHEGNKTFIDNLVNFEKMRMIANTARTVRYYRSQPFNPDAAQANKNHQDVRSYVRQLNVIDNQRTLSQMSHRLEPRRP
# Sequence of Papain (Carica papaya) (P00784 whole entry, looked up): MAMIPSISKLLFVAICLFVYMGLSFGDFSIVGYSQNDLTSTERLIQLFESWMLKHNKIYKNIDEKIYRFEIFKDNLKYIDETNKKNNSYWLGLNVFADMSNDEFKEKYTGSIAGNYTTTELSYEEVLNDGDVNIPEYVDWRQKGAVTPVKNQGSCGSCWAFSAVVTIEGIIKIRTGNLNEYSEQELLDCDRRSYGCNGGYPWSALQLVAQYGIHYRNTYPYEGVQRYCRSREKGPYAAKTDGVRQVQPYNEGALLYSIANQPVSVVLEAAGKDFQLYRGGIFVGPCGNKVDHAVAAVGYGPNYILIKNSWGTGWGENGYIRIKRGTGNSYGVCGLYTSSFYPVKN
# Sequence of Cytochrome P450 2C9 (Homo sapiens) (P11712 whole entry, looked up): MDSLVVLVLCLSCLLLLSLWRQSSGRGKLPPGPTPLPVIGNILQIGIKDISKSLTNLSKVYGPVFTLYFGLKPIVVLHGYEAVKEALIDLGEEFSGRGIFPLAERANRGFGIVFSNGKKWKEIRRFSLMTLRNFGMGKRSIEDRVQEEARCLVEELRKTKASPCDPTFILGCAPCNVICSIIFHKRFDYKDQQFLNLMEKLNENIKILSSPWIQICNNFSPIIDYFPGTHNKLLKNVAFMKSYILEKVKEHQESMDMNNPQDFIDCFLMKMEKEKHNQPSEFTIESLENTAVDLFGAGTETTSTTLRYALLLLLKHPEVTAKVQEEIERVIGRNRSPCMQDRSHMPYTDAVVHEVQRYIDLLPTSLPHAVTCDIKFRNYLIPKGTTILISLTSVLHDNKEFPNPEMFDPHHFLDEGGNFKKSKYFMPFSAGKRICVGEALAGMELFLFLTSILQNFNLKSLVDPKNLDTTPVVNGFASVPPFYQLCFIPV
# Sequence of Cytochrome P450 2D6 (Homo sapiens) (P10635 whole entry, looked up): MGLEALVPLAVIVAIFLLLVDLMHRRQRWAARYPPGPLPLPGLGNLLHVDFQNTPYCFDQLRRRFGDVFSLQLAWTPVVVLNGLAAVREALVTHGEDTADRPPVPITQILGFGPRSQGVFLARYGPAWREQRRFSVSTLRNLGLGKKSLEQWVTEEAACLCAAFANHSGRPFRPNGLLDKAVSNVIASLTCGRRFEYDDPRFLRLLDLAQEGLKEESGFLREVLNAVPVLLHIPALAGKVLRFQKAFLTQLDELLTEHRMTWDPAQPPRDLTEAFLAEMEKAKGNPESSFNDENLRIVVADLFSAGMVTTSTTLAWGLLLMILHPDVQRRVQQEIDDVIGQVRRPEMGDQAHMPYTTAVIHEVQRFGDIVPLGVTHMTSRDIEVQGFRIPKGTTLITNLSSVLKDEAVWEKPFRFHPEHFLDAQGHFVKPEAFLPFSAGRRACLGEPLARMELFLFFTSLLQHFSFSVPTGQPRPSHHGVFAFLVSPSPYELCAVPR
# Sequence of Rap guanine nucleotide exchange factor 3 (Homo sapiens) (O95398 whole entry, looked up): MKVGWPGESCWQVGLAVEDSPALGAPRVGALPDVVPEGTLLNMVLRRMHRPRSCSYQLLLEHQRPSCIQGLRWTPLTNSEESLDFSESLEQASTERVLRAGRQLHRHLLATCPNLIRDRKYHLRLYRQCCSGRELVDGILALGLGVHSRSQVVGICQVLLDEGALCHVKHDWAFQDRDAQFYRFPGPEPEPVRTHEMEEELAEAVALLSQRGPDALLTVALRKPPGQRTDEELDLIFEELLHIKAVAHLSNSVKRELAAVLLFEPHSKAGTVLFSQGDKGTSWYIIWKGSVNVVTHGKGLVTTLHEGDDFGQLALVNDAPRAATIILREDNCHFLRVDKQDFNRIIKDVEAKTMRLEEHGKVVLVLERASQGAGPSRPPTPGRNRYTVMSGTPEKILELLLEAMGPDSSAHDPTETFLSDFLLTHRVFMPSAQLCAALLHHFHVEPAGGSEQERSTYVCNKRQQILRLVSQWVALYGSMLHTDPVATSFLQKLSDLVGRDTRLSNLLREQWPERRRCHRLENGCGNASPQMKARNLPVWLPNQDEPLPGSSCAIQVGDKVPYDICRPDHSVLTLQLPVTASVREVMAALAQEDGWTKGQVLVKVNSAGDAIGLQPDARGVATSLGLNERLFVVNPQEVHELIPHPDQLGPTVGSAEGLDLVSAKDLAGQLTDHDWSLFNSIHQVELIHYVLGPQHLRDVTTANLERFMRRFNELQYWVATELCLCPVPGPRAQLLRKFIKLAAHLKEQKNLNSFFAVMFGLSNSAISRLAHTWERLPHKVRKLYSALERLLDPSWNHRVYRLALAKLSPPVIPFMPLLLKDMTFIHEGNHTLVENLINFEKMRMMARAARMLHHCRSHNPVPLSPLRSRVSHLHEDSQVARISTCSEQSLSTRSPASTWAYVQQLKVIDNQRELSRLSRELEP
# Sequence of Cytochrome P450 3A4 (Homo sapiens) (P08684 whole entry, looked up): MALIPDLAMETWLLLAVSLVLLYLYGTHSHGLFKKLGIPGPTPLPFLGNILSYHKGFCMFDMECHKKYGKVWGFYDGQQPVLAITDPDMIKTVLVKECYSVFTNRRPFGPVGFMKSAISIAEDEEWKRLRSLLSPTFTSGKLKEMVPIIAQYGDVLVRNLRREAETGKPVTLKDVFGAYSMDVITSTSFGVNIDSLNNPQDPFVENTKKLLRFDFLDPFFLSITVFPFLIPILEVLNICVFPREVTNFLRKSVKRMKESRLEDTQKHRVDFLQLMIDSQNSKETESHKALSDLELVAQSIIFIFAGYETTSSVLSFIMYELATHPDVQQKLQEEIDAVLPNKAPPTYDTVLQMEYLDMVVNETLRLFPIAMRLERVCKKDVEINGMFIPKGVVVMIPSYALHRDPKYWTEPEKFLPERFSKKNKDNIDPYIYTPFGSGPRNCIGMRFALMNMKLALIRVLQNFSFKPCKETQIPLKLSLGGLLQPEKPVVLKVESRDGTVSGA
smiles,measurement,setting,value
CCCCCN(CCCCC)C(=O)C(CCC(=O)O)NC(=O)c1ccc(Cl)c(Cl)c1 (stereo unspecified),Potency,[1],inactive
same,Potency,[2],1.38 µM (active)
same,Potency,[3],inactive
same,Potency,[4],inactive
Cc1ccc(/C(=C\CN2CCCC2)c2ccccn2)cc1,Potency,[5],inactive
same,Potency,[2],inactive
same,Potency,Papain (Carica papaya),inactive
same,Potency,[3],inactive
COCCCC/C(=N\OCCN)c1ccc(C(F)(F)F)cc1,Potency,[6],0.977 µM (active)
same,Potency,Papain (Carica papaya),inactive
CC(C)(C)c1ccc(C(=O)CCCN2CCC(OC(c3ccccc3)c3ccccc3)CC2)cc1,Potency,[1],inactive
same,Potency,Papain (Carica papaya),inactive
same,Potency,[3],11.9 µM (active)
same,Potency,[4],9.44 µM (active)
O=C1NCN(c2ccccc2)C12CCN(CCCC(c1ccc(F)cc1)c1ccc(F)cc1)CC2,Potency,[1],inactive
same,Potency,[6],0.436 µM (active)
same,outcome,[7],inactive
same,Potency,Papain (Carica papaya),inactive
same,Potency,[3],4.22 µM (active)
same,Potency,[4],2.66 µM (active)
same,Potency,[8],inactive
same,Potency,[9],inactive
Fc1ccc(C(c2ccc(F)cc2)N2CCN(C/C=C/c3ccccc3)CC2)cc1,Potency,[5],12.6 µM (active)
same,Potency,Papain (Carica papaya),inactive
CNCCCN1c2ccccc2CCc2ccccc21,Potency,[2],inactive
same,Potency,Papain (Carica papaya),inactive
